# Assay outcomes deposited in PubChem BioAssay by several laboratories.
# PLAP act: activators of human placental alkaline phosphatase. activation fold at 20 µM. 1.2% of 96,000 active. purified PLAP enzyme, luminescent substrate read-out; hits give high values; in the data active = activation fold above about 2
# Her2 expr inh: lowers expression of human Her2 kinase | SKBR-3 HER2 protein level, AlphaScreen, 18-24 h; hits give low values | HER2 level % of control, % at 10 µM | 0.69% of 65,000 active | P04626;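 active = HER2 level under 5% of the carrier-only control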;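 also: lower value means stronger loss of Her2 protein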
# M1 ag: M1 muscarinic receptor agonism | CHO-M1 cells, Fluo-4 calcium fluorescence, agonist mode; hits give high values | AID 626 | 3% of 64,000 active | B-score at 10 µM;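 active = fluorescence rise, raw or as B-score row- and column-corrected plate score, outside the 99.7% band of its plate's samples, either direction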
# Cav32 inh: human Cav3.2 channel inhibition, primary screen. 4% of 100,000 active. AID 449739. B-score at 10 µM. Cav3.2-expressing cells, Fluo-4 calcium fluorescence FDSS; hits give low values;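 active = single-dose well whose peak fluorescence ratio is a statistical outlier from its plate by either plate-standardised score or position-corrected B-score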
# M1 antag: M1 muscarinic receptor (rat) antagonism; P08482; CHO-M1 cells, Fluo-4 calcium, ACh EC80 antagonist mode; hits give low values; B-score at 10 µM; 3.4% of 64,000 active;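 active = calcium fluorescence response, raw or row-and-column corrected B-score, differing from the plate sample mean either way at a set confidence level, mostly lower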
# Hits are given with their value; 0 = inactive; - = no result shown. Most compounds without a hit are left out; they make up all but 7.9% or so of the library.
SMILES,PLAP act,Her2 expr inh,M1 ag,Cav32 inh,M1 antag
COC(=O)[C@@H](NC(=O)Nc1ccccc1F)C(C)C,0,0,0,0,1.6
CCn1c(=O)cc(SCC(=O)N2CCN(c3ccccc3F)CC2)c2ccccc21,0,-,-,0,-
COc1ccc(NC(=O)CSc2nnc(Cc3cccn3C)n2-c2ccc(OC)cc2)cc1,0,0,0,-8.1,0
Cc1ccc2oc(-c3ccccc3)nc2c1,0,-,-,0,-
COc1ccc(-n2c(Cc3cccn3C)nnc2SCC(=O)Nc2ccc(C)cc2)cc1,0,0,0,-7.9,0
O=C(CSC(=S)N1CCCCC1)Nc1nc(-c2ccccc2)c(-c2ccccc2)o1,0,-,-,-4,-
CC(C)CCOCC(=O)Nc1cccc(C(=O)O)c1,0,0,0,0,0
CCOC(=O)C1=C(CC)Nc2ccccc2N=C1NC(=O)Nc1ccccc1OC,0,0,0,0,0.84
COc1ccc(OC)c(-n2c(N)c(C(=O)NCC3CCCO3)c3nc4ccccc4nc32)c1 (centres undefined),0,0,0,0,0
O=S(=O)(CCSc1nc2ccccc2s1)c1nc2ccccc2s1,0,-,-,0,-
COc1cccc(=O)c2c(C)n(-c3cc(C)cc(C)c3)c(C)c12,0,-,-,-5.1,-
O=C(NCc1nc2ccccc2[nH]1)C1=C[C@@H](c2ccc3c(c2)OCO3)C[C@@H](OCc2ccc(CO)cc2)O1,-,-,-,0,-
O=C(Nc1cccc(C(=O)N2CCOCC2)c1)NC1CCCCC1,0,-22,0,0,0
Cc1oc(-c2ccc(Cl)cc2)nc1CN1CCCC(C(=O)N2CCc3ccccc32)C1 (centres undefined),-,0,0,-,0
CN(C)c1nc(NS(=O)(=O)c2ccc(Cl)cc2)nc(N(C)C)n1,0,0,0,0,0
COc1ccc2oc(C(=O)C3CC3)c(NC(=O)CCCN3C(=O)c4ccccc4C3=O)c2c1,-,0,0,-,0
Cc1cc(=O)oc2cc(NC(=O)CCC(=O)O)ccc12,0,-,-,0,-
CC(C)(C)C(=O)Nc1cccc(-c2nc3ccccc3[nH]2)c1,0,-,-,0,-
COc1ccc(S(=O)(=O)N(C)CC(=O)Nc2ccc(C(F)(F)F)cc2)cc1Cl,0,-,-,0,-
CC(C(=O)N1c2ccccc2Sc2ccccc21)n1nnc(-c2cccs2)n1 (centres undefined),0,0,0,-7,0
O=C(Nc1cccc(F)c1)c1ccc(S(=O)(=O)NCC2CCCO2)cc1 (centres undefined),0,0,0,-5.28,0
Cc1ccc(C)c(NS(=O)(=O)c2cc(C(N)=O)ccc2C)c1,0,0,0,0,0
O=C(Cc1ccc(Cl)cc1)Nc1ccc(N2CCN(C(=O)c3ccco3)CC2)c(Cl)c1,2.4,0,0,0,0
COc1ccc(OC)c(C(c2nnnn2CCc2ccccc2)N2CCC(C(N)=O)CC2)c1 (centres undefined),0,0,0,0,0
CC(C)C1O/C(=N/C(=O)Nc2ccc(Cl)c(Cl)c2)NC1=O (centres undefined),0,0,0,-5,0
SMILES,PLAP act,Her2 expr inh,M1 ag,Cav32 inh,M1 antag
Cc1ccccc1NC(=O)N1CCCC(c2nc(-c3ccc(C(C)C)cc3)no2)C1 (centres undefined),0,0,0,-4.21,0
O=C(CSc1nc2scc(-c3ccco3)c2c(=O)n1-c1ccccc1)N1CCOCC1,0,0,0,0,0
CCOC(=O)c1ccc(N=c2sc(C(=O)OC)cc(=O)n2Cc2ccco2)cc1,0,2.9,0,0,0
CCc1nnc(NC(=O)CN2CCC(O)(c3ccccc3OC)CC2)s1,0,0,0,0,0
Cc1oc(-c2ccccc2F)nc1CS(=O)(=O)CC(=O)N1CCc2ccccc21,0,0,0,-4.7,0
CCOC(=O)c1c(NC(=O)CSc2n[nH]c(N)n2)sc(CC)c1C,2.2,-33,0,0,0
CC1(C)Cc2c(sc3nc(-c4cccs4)n(N)c(=O)c23)CO1,0,0,5,0,-1.8
COc1cc(NS(=O)(=O)c2ccc(OC)c(C)c2C)c(OC)cc1Cl,0,0,0,-7.39,0
CCn1c(CNC(=O)COc2ccc(C(C)C)cc2)nnc1SCC(=O)Nc1ccccc1F,2,-,-,0,-
O=C(CSc1ncc(C(F)(F)F)cc1Cl)N1CCN(S(=O)(=O)c2ccc(Cl)cc2)CC1,0,-,-,-,-
CCOC(=O)C1CCN(C(=O)Cc2ccc(OC)c(OC)c2)CC1,0,0,0,0,0
O=C(CSc1ccc(Cl)cc1)N1CCN(c2ncc(C(F)(F)F)cc2Cl)CC1,0,-,-,-3.8,-
O=C1CC(SC(=Nc2ccccc2)Nc2ccccc2)C(=O)N1c1cccc2ccccc12 (centres undefined),0,-,-,0,-
O=C(Nc1nnc(-c2ccccc2Cl)o1)c1nc2ccccc2s1,0,-,-,-4.5,-
O=C(Nc1cc(Cl)ccc1O)c1snnc1-c1ccccc1,0,-,-,0,-
O=c1c(Cl)c(NCCCO)cnn1-c1nc2ccccc2[nH]1,0,-,-,3.1,-
COc1ccc(-n2c(Cc3cccn3C)nnc2SCC(=O)Nc2ccc3c(c2)OCCO3)cc1,0,0,0,-10,0
